# This is part of a sample that, as a whole, favours compounds with a hit. Of some 83,000 tested, about 20% had one in any assay.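 In brief: 96-well plates, 48 h treatment, single concentration, percent growth endpoint.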 Values without a mark were called inactive. Active and inactive are the calls of the source. How the source made its calls: active means growth percent below 10; inactive means the rest.
# Tested on: SNB-75 CNS
# Assay: NCI-60 one-dose screen, 48 h (100 = growth as untreated, 0 = no growth, -100 = all killed)
# Conditions: 10 µM unless noted
row,SMILES,growth
1,C#CCOc1cccc(Nc2ncnc3ccc(NC(=O)CCl)cc23)c1,28%
2,Cc1ccc(C(C(N)=O)C(C(N)=O)c2ccccc2)cc1 (stereo not given),114%
3,COc1cc2c(c(OC)c1OC)-c1ccc(OC)c(=O)cc1[C@@H](NC(=O)CCl)CC2,78.9%
4,CCOc1ccc(NC(=O)CSc2oc(-c3ccccc3)nc2S(=O)(=O)c2ccc(F)cc2)cc1,103%
5,N#CC1=C(N)Oc2c(sc3c(F)cccc23)C1c1ccc(F)cc1 (stereo not given),6.01% (active)
6,Clc1ccc(Nc2nnc(COc3ccccc3)c3ccccc23)cc1,13.1%
7,Cc1ccc(C2=Nc3c(N)ncnc3NC(c3ccc4c(c3)OCO4)C2)cc1 (stereo not given),53.5%
8,Cc1cc(Cl)ccc1NC(=O)c1cc2ccccc2cc1O,38.1%
9,CC(C)n1cnc2c(=S)nc[nH]c21,117%
10,CCOC(=O)CNP(=O)(OC[C@@H](Cc1ccccc1)NC(=O)c1cc2ccccc2s1)Oc1ccccc1 (stereo not given in full),35.2%
11,Brc1ccc2[nH]cc(-c3nonc3-c3c[nH]c4ccccc34)c2c1,46.5%
12,CN(C)CCCC1(c2ccc(F)cc2)OCc2cc(-c3cccc4[nH]ccc34)ccc21 (stereo not given),11.4%
13,C1=C(N2CCCC2)CCC1,93.2%
14,COc1ccc(C(=S)N2CCN(c3ccccc3Cl)CC2)cc1OC,85.6%
15,Cc1cc(=O)[nH]c2c(C#N)cnn12,100%
16,CCCCCOc1ccc(C(=O)/C(Br)=C/C(=O)O)cc1,73.8%
17,COc1cc(-c2nc(SCCC(C)C)nc(Nc3ccccc3Cl)c2C#N)cc(OC)c1OC,89.3%
18,CCN(C(=O)N1CCN(c2cc3c(cc2F)c(=O)c(C(=O)O)cn3C2CC2)CC1)c1nc(-c2ccc(Cl)cc2)cs1,28.9%
19,Fc1ccc2[nH]cc(-c3nonc3-c3c[nH]c4ccc(Br)cc34)c2c1,33.7%
20,N#Cc1cccc(F)c1,127%

row,SMILES,growth
1,Cc1cnc(C(=O)NNc2nc3sc4c(c3c(=O)n2C)C(C)CCC4)cn1 (stereo not given),1.63% (active)
2,O=C(O)[C@@H]1c2ccccc2-c2ccccc2[C@H]1C(=O)O,93.3%
3,CN[C@]12CC3(C=CC(=O)C=C3)O[C@@]1(Cc1ccc(OC)cc1)N(C)C(=O)N2,37.8%
4,Cc1ccccc1/C=C1\CN(C(=O)OC(C)(C)C)C/C(=C\c2ccccc2C)C1=O,53.4%
5,CCc1n(Cc2ccc3ccccc3c2)cc[n+]1Cc1ccc2ccccc2c1,-5.96% (active)
6,CCCCCCCCn1ccc2cc(NC(=O)CN3CCN(c4nc(C)cc(Cl)n4)CC3)ccc21,87%
7,COc1ccc(-c2nc3c(c(-c4ccccc4)nn3-c3ccccc3)c(-c3ccc(N4CCOCC4)cc3)c2C#N)cc1,105%
8,CCC(=C(c1ccc(OCCN2CCCC2)cc1)c1ccc(OCCN2CCCC2)cc1)c1ccc(Cl)cc1,-58.2% (active)
9,CCOC(=O)Cn1c(O)c(N=Nc2ccc(S(N)(=O)=O)cc2)c2cc(Br)ccc21,78%
10,C=C1C(=O)O[C@H]2[C@H]1CC/C(COC(=O)CCSCCC(=O)OC/C1=C/CC[C@@]3(C)O[C@H]3[C@H]3OC(=O)C(=C)[C@@H]3CC1)=C\CC[C@@]1(C)O[C@@H]21,48.6%
11,COC(C(=O)[C@@H](O)[C@@H](C)O)[C@@H]1Cc2cc3cc(O[C@H]4C[C@@H](O[C@H]5C[C@@H](O)[C@H](O)C(C)O5)[C@H](O)C(C)O4)c(C)c(O)c3c(O)c2C(=O)[C@H]1O[C@H]1C[C@@H](O[C@H]2C[C@@H](O[C@H]3C[C@@H](O)[C@H](OC)C(C)O3)[C@@H](O)C(C)O2)[C@H](O)C(C)O1 (stereo not given in full),-57% (active)
12,COC(=O)CNC(=O)[C@H](Cc1ccccc1)NCc1ccncc1,92.4%
13,O=C(O)c1[nH]c(=O)[nH]c(=O)c1[N+](=O)[O-],93.4%
14,Cc1nnc(NC(=O)c2nc(S(=O)(=O)Cc3ccc(F)cc3)ncc2Cl)s1,79.3%
15,O=C1Nc2ccc(Br)cc2/C1=N/c1n[nH]c(=S)s1,74.5%
16,N#CC1=C(c2ccc(Cl)cc2)Nc2c(c(-c3ccc(Cl)cc3)nn2-c2ccccc2)C12C(=O)Nc1ccc(Cl)cc12 (stereo not given),19%
17,O=C1CNC(c2ccccc2)C(c2ccccc2)N1 (stereo not given),75.8%
18,CN1CCN(Cc2ccc3c(NNC(=O)c4ccccc4)nc4cc(F)ccc4n23)CC1,48.8%
19,CC(C)=NNc1ccccn1,79.2%
20,Cc1ccc(/C=N/Nc2nc(Nc3ccccc3)nc(-n3nc(C)cc3C)n2)cc1,83.4%

# Tested on: SNB-19 CNS
# Assay: as above
# Conditions: 10 µM unless noted
row,SMILES,growth
1,C#CCOc1cccc(Nc2ncnc3ccc(NC(=O)CCl)cc23)c1,-23.7% (active)
2,Cc1ccc(C(C(N)=O)C(C(N)=O)c2ccccc2)cc1 (stereo not given),109%
3,COc1cc2c(c(OC)c1OC)-c1ccc(OC)c(=O)cc1[C@@H](NC(=O)CCl)CC2,39.1%
4,CCOc1ccc(NC(=O)CSc2oc(-c3ccccc3)nc2S(=O)(=O)c2ccc(F)cc2)cc1,88%
5,N#CC1=C(N)Oc2c(sc3c(F)cccc23)C1c1ccc(F)cc1 (stereo not given),27.3%
6,Clc1ccc(Nc2nnc(COc3ccccc3)c3ccccc23)cc1,22%
7,Cc1ccc(C2=Nc3c(N)ncnc3NC(c3ccc4c(c3)OCO4)C2)cc1 (stereo not given),73.2%
8,Cc1cc(Cl)ccc1NC(=O)c1cc2ccccc2cc1O,20%
9,CC(C)n1cnc2c(=S)nc[nH]c21,107%
10,CCOC(=O)CNP(=O)(OC[C@@H](Cc1ccccc1)NC(=O)c1cc2ccccc2s1)Oc1ccccc1 (stereo not given in full),87.7%
11,Brc1ccc2[nH]cc(-c3nonc3-c3c[nH]c4ccccc34)c2c1,63.8%
12,CN(C)CCCC1(c2ccc(F)cc2)OCc2cc(-c3cccc4[nH]ccc34)ccc21 (stereo not given),51.9%
13,C1=C(N2CCCC2)CCC1,111%
14,COc1ccc(C(=S)N2CCN(c3ccccc3Cl)CC2)cc1OC,85.3%
15,Cc1cc(=O)[nH]c2c(C#N)cnn12,98.1%
16,CCCCCOc1ccc(C(=O)/C(Br)=C/C(=O)O)cc1,98.8%
17,COc1cc(-c2nc(SCCC(C)C)nc(Nc3ccccc3Cl)c2C#N)cc(OC)c1OC,98.9%
18,CCN(C(=O)N1CCN(c2cc3c(cc2F)c(=O)c(C(=O)O)cn3C2CC2)CC1)c1nc(-c2ccc(Cl)cc2)cs1,15.6%
19,Fc1ccc2[nH]cc(-c3nonc3-c3c[nH]c4ccc(Br)cc34)c2c1,35.8%
20,N#Cc1cccc(F)c1,94.4%

row,SMILES,growth
1,Cc1cnc(C(=O)NNc2nc3sc4c(c3c(=O)n2C)C(C)CCC4)cn1 (stereo not given),-14.8% (active)
2,O=C(O)[C@@H]1c2ccccc2-c2ccccc2[C@H]1C(=O)O,100%
3,CN[C@]12CC3(C=CC(=O)C=C3)O[C@@]1(Cc1ccc(OC)cc1)N(C)C(=O)N2,64.4%
4,Cc1ccccc1/C=C1\CN(C(=O)OC(C)(C)C)C/C(=C\c2ccccc2C)C1=O,39.1%
5,CCc1n(Cc2ccc3ccccc3c2)cc[n+]1Cc1ccc2ccccc2c1,5.41% (active)
6,CCCCCCCCn1ccc2cc(NC(=O)CN3CCN(c4nc(C)cc(Cl)n4)CC3)ccc21,102%
7,COc1ccc(-c2nc3c(c(-c4ccccc4)nn3-c3ccccc3)c(-c3ccc(N4CCOCC4)cc3)c2C#N)cc1,103%
8,CCC(=C(c1ccc(OCCN2CCCC2)cc1)c1ccc(OCCN2CCCC2)cc1)c1ccc(Cl)cc1,-19% (active)
9,CCOC(=O)Cn1c(O)c(N=Nc2ccc(S(N)(=O)=O)cc2)c2cc(Br)ccc21,91.4%
10,C=C1C(=O)O[C@H]2[C@H]1CC/C(COC(=O)CCSCCC(=O)OC/C1=C/CC[C@@]3(C)O[C@H]3[C@H]3OC(=O)C(=C)[C@@H]3CC1)=C\CC[C@@]1(C)O[C@@H]21,55%
11,COC(C(=O)[C@@H](O)[C@@H](C)O)[C@@H]1Cc2cc3cc(O[C@H]4C[C@@H](O[C@H]5C[C@@H](O)[C@H](O)C(C)O5)[C@H](O)C(C)O4)c(C)c(O)c3c(O)c2C(=O)[C@H]1O[C@H]1C[C@@H](O[C@H]2C[C@@H](O[C@H]3C[C@@H](O)[C@H](OC)C(C)O3)[C@@H](O)C(C)O2)[C@H](O)C(C)O1 (stereo not given in full),12.4%
12,COC(=O)CNC(=O)[C@H](Cc1ccccc1)NCc1ccncc1,97.7%
13,O=C(O)c1[nH]c(=O)[nH]c(=O)c1[N+](=O)[O-],110%
14,Cc1nnc(NC(=O)c2nc(S(=O)(=O)Cc3ccc(F)cc3)ncc2Cl)s1,92.8%
15,O=C1Nc2ccc(Br)cc2/C1=N/c1n[nH]c(=S)s1,101%
16,N#CC1=C(c2ccc(Cl)cc2)Nc2c(c(-c3ccc(Cl)cc3)nn2-c2ccccc2)C12C(=O)Nc1ccc(Cl)cc12 (stereo not given),24.4%
17,O=C1CNC(c2ccccc2)C(c2ccccc2)N1 (stereo not given),100%
18,CN1CCN(Cc2ccc3c(NNC(=O)c4ccccc4)nc4cc(F)ccc4n23)CC1,27.4%
19,CC(C)=NNc1ccccn1,62.3%
20,Cc1ccc(/C=N/Nc2nc(Nc3ccccc3)nc(-n3nc(C)cc3C)n2)cc1,74.4%
